Experimental data: PubChem BioAssay AID602430 (NMMLSC, 2012)
This is one part of the list. Active and inactive are the calls of the source.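 Rule for the calls: active = repeat-averaged ratio response below 75% of DMSO, the collection mean minus 3 SD; inactive = the rest.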

molecular target: ATP-binding cassette sub-family B member 6 (Homo sapiens) (UniProt Q9NP58); assay: ABCB6 transporter inhibitors, confirmation, K562-ABCB6 cells, flow cytometry, cherry pick 1 (AID 602430); conditions: K562-ABCB6 porphyrin accumulation, 1 h, at 10 µM, active compounds read low;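 note: median porphyrin fluorescence at 575 nm with 488 nm excitation from mitochondria; lower ratio means less porphyrin signal so ABCB6 inhibition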
Sequence (Q9NP58 whole entry, looked up): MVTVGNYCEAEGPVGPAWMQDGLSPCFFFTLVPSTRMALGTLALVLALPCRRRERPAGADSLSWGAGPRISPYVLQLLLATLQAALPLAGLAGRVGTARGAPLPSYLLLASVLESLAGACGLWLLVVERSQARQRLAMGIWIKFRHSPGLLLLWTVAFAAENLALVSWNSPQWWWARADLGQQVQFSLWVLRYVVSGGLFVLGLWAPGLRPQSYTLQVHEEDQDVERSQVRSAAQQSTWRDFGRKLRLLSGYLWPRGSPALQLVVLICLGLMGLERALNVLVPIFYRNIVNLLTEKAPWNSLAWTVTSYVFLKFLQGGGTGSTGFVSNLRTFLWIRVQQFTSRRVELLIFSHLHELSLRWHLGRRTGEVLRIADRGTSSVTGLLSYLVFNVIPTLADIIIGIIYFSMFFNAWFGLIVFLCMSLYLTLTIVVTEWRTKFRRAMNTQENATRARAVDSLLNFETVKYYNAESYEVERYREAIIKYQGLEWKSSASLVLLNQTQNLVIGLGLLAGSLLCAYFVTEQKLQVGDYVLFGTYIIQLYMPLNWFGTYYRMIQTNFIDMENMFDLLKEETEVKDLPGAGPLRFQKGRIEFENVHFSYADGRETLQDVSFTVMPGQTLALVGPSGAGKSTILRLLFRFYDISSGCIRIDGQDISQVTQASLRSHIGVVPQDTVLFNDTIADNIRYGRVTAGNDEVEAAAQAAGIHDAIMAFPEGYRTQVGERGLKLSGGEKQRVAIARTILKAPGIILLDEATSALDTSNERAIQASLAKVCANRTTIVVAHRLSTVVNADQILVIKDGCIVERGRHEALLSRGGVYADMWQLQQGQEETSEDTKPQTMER

Ratio response (% of DMSO), inactive:
CCC(=O)N1CCCC1(C)C(=O)Nc1ccc2c(c1)CCN2C(C)=O (centres undefined) 99%, COc1cccc(N(CC(=O)N2CCc3ccccc3C2)S(C)(=O)=O)c1 100%, O=C(COc1ccc(-n2cnnn2)cc1)Nc1ccccc1Cl 99%, Cc1cc(C)cc(NC(=O)NCc2ccccn2)c1 96%, O=C1CCCC2=C1C(c1cccs1)n1nc(SCc3ccccc3)nc1N2 (centres undefined) 102%, Cc1nn(-c2ccccc2)c(C)c1C(=O)OCC(=O)NC(=O)NC1CCCCC1 97%, CC(C(=O)Nc1ccc(F)c(F)c1F)N1CCCCCC1 (centres undefined) 101%, Cc1ccc(NC(=O)N2CCC(c3nc4c(nnn4Cc4c(F)cccc4Cl)c(=O)[nH]3)CC2)cc1 98%, Cc1cccc(NC(=O)c2nc(S(=O)(=O)Cc3ccccc3)ncc2Cl)c1 90%, COc1ccccc1C(=O)C(O)c1ccccc1OC (centres undefined) 102%, CCCOC(=O)C1=C(C)NC2=C(C(=O)C(C(=O)OC)C(C)C2)C1c1ccc(N(C)C)cc1 (centres undefined) 100%, Cc1ccccc1OCC(=O)Nc1nnc(S(=O)(=O)N2CCCC2)s1 101%, COc1ccc(CCNC2=C(Cl)C(=O)N(Cc3ccccc3)C2=O)cc1OC 100%, Cc1cccc(CS(=O)(=O)c2ncc(Cl)c(C(=O)Nc3ccc(F)cc3)n2)c1 89%, CC(C)C(=O)NCC(c1cccs1)S(=O)(=O)c1ccc(F)cc1 (centres undefined) 100%, Cc1ccc(SCC(=O)Nc2ncc(C)s2)cc1 103%, OCCC1CN(Cc2cnc(-c3ccccc3)s2)CCN1CCc1ccccc1 (centres undefined) 102%, O=C(Cc1cccs1)NCc1cccc(C(F)(F)F)c1 103%, Cc1cccc(N2CCN(C(=O)CCS(=O)(=O)c3ccc4c(c3)NC(=O)C(C)S4)CC2)c1C (centres undefined) 96%, COC(=O)CNC(=O)c1cc(-c2ccncc2)nc2ccccc12 101%, CC1(C(=O)NS(=O)(=O)c2cccc(F)c2)CCN1C(=O)Cc1cc(F)ccc1F (centres undefined) 97%, CCOC(=O)N1CCN(C(=O)CN(C2CCCCC2)S(C)(=O)=O)CC1 101%, Cc1ccc2nc3c(cc(C(=O)NCCc4ccccc4)c(=N)n3CC3CCCO3)c(=O)n2c1 (centres undefined) 102%, COc1cc2[nH]c(=S)n(Cc3ccc(F)cc3)c(=O)c2cc1OC 100%, COc1ccc(CCNS(=O)(=O)c2ccc(F)cc2)cc1OC 101%, O=C(c1ccc(Cl)cc1)c1cnc(Nc2ccccc2)s1 102%, CCn1c(COc2ccccc2)nnc1SCC(=O)Nc1ccc2c(c1)OCCO2 97%, O=C(Nn1cnc2ccccc2c1=O)c1ccc(F)cc1Cl 93%, CCOc1ccc(NC(=O)CC2NCCNC2=O)cc1 (centres undefined) 100%, O=C(NCCSc1ncc(-c2ccccc2)[nH]1)c1ccco1 102%, CC1(C)Cc2c(C#N)c(SCc3nc4ccccc4[nH]3)nc(N3CCOCC3)c2CO1 96%, Cc1ccccc1NC(=O)C(C)OC(=O)CCC(=O)N(CC(C)C)c1c(N)n(CC(C)C)c(=O)[nH]c1=O (centres undefined) 101%, CCS(=O)(=O)N1CCC(N2CCN(c3ccccc3)CC2)CC1 103%, Cc1ccc(Cl)cc1N1CCN(C(=O)c2cccc3c(=O)c(C)c(-c4ccccc4)oc23)CC1 102%
